Measured values reported in ChEMBL document CHEMBL3988442, “University of Dundee, Small-Polar-MMV Screening Library” (2021).
Hit rate of the full screen: of about 48,000 compounds, about 13,000 (27%) showed an effect of 50% or more. The list shows a part of the results.

The molecules below were run on Wolbachia pipientis (assay: Anti-Wolbachia Cell-Based Screen). Details: 5 µM.
Assay type: functional
Parameters: scale not given: in the data most compounds retested in dose-response had high values

SMILES	Percent Effect [%]
Cc1ccc(Cl)cc1C(=O)N1CCC2(CC1)c1ccccc1[C@@H](N)[C@@H]2O	-15.25
Cc1nc(CN(CCS(C)(=O)=O)C(C)C)cs1	-0.8172
Cc1nccn1-c1ccc(C(C)NCc2cccn2C)cc1 (stereo not drawn)	-7.942
Cc1ccc(C(=O)NCCC2CCN(C)CC2)cc1N(C)S(C)(=O)=O	-13.52
Cc1nc(C2CCCN(C(=O)C(C)(C)n3cc(Cl)cn3)C2)no1 (stereo not drawn)	-4.996
CCc1nc2c(N3CCC4(CC3)CC(=O)N(CC(C)C)C4)ncnc2o1	-4.027
CN1CCC(O)(CNCc2ccc(F)c(C(F)(F)F)c2)CC1	-14.25
CC(C)C(=O)N1CCc2onc(C(=O)NCCN(C)C)c2C1.O=C(O)C(F)(F)F	7.945
Cc1ccc(CNC(=O)CCN2CCOC(C(F)(F)F)C2)cc1 (stereo not drawn)	-2.283
CN1CCC(CN(C)S(=O)(=O)CC2CCCCC2)CC1	-3.898
CNCC(=O)Nc1cccc(-c2cnc(NCCS(C)(=O)=O)nc2)c1	116.8
CS(=O)(=O)c1ccccc1C(=O)NCC1Cc2ccccc2O1 (stereo not drawn)	-10.07
Cc1nc(C(Cc2ccsc2)NC(=O)CN2CCOCC2)sc1C (stereo not drawn)	171.6
COCCN1CC(c2nc(CSC)no2)CCC1=O (stereo not drawn)	7.021
CCC(C)NS(=O)(=O)Cc1cccc(NC(=O)c2ccc[nH]2)c1 (stereo not drawn)	-2.911
CC(C#N)CN(C)C(=O)CCNC(=O)OC(C)(C)C (stereo not drawn)	95.62
CC(NC1(CNC(=O)OC(C)(C)C)CCOCC1)c1ccccc1 (stereo not drawn)	3.949
CCN1CCN(S(=O)(=O)N2CCC(OC)CC2)[C@H]2CS(=O)(=O)C[C@H]21	-12.77
O=C(NC1CC1)c1nc2c(s1)CCCN2c1ccccc1	3.118
Cc1ccoc1C(=O)N1CCOC2(CCCC2)C1	-7.54
CCOCc1nc2c(c(N3CC=CC3)n1)CCN(CC1CC1)CC2	-17.04
CC(C)NC(=O)C1CCN(c2nc3nc[nH]c(=O)c3s2)CC1	92.05
CCOc1ccccc1NC(=O)CN(C)Cc1ccccc1Cl	6.554
CCCn1ncc(-c2ccnc(NC3CCCc4ccccc43)n2)c1C (stereo not drawn)	-7.325
CC(C)c1cc(N2CC[C@H](F)C2)n2nccc2n1	-1.052
Nc1nc(CNc2ncnc3c2CCN(Cc2ccoc2)CC3)cs1	-10.72

SMILES	Percent Effect [%]
CC(=O)c1ccc(N2CCCC(CO)(CCOc3ccccc3)C2)nc1 (stereo not drawn)	5.356
Cc1n[nH]c(C2CN(CCNC3CCCCC3)CCO2)n1 (stereo not drawn)	13.35
O=C1CC(NCc2ccncc2)CN1CCc1cccc(Cl)c1 (stereo not drawn)	73.7
CC(C)(O)CN1CC(C)(C)CN(C(=O)CCc2ccccc2)CC1=O	88.99
O=C(NCc1ccncc1)N1CCSCC1CCO (stereo not drawn)	-7.144
COCC1c2c(cnn2CC2CC2)CCN1Cc1cc(C)on1.O=C(O)C(F)(F)F.O=C(O)C(F)(F)F (stereo not drawn)	63.1
CCOc1ccc(CN(CCC#N)CCN2CCOCC2)cc1OC	119.9
Cc1nc(COC[C@]23COC[C@H]2CN(Cc2ccoc2)C3)cs1.O=C(O)C(F)(F)F	-5.417
CCCC(=O)N1CCCCC1c1nc(N(C)C)ncc1-c1cc(C)no1 (stereo not drawn)	132.6
CS(=O)(=O)NCC1CCN(Cc2cc3ccccc3[nH]c2=O)C1 (stereo not drawn)	5.413
CC(C)=CCN1CC2(CCN(C(=O)CCn3ccnc3C)CC2)CC1=O	86.66
Cn1cc(CCNC(=O)C2(c3cccc(Cl)c3)CC2)cn1	11.84
CCc1nc(C2CCCN2CCCS(=O)(=O)c2ccccc2)no1 (stereo not drawn)	0.9329
CCCSc1ccccc1NC(=O)N1CCC(N2CCSCC2)CC1	-2.644
CC(NC(=O)c1cccc(CN2CCN(C)CC2)c1)c1nccs1 (stereo not drawn)	12.68
Cc1nn(C)c(C)c1CN(C)S(=O)(=O)c1c(C)n[nH]c1C	32.27
CC(NC1(CNC(=O)Cn2cccn2)CCOCC1)c1ccccc1 (stereo not drawn)	-4.179
c1cnn(C2CN(Cc3noc(C4CC4)n3)C2)c1	20.24
COc1ccc(-c2nc(CCNCc3ccncc3)co2)cc1	89.2
N#Cc1cccnc1NCCNC(=O)N1CCSCC1	-7.557
Cc1ncsc1CCN(C)C(=O)CN1CCOC1=O	2.507
CN(C)CC1(O)CCN(C(=O)c2cnc(-c3ccccn3)nc2)C1 (stereo not drawn)	-10.46
CCOC1CCCN(C(=O)c2[nH]nc(C)c2Br)C1 (stereo not drawn)	6.367
CCn1ncnc1C1CC(=O)NCc2nc(N3CCCC3)sc21 (stereo not drawn)	88.25
COCCOc1ccc(NC(=O)C2CC(=O)N(C)C2)cn1 (stereo not drawn)	-11.2
O=C(NCc1csc(Br)c1)c1ccncc1	3.838

SMILES	Percent Effect [%]
Cc1ccc(CN2CCC3(CC(=O)N(c4cccc(F)c4)C3)C2)o1.O=C(O)C(F)(F)F (stereo not drawn)	18.19
CC(CC(=O)Nc1ncn(CC(=O)N2CCCCCC2)n1)C1CC1 (stereo not drawn)	14.79
CCCOc1cc(C)ccc1NC(=O)NCCC(=O)N(C)C	-7.738
Cc1cc(N2CCOC(c3ccc(C(N)=O)cn3)C2)ncn1 (stereo not drawn)	105.9
Cc1nc(CN2CCC3(CCN(c4cnn(C)c4)C3=O)C2)cs1.O=C(O)C(F)(F)F (stereo not drawn)	109
COc1ccc(CN2C[C@@H]3CN(Cc4ccoc4)C[C@@H]3C2=O)cc1.O=C(O)C(F)(F)F	-0.9609
C[C@]1(O)CCN(Cc2c[nH]cn2)C[C@@H]1Oc1cccc(F)c1	125.6
Cc1cnn(C2CN(CC(=O)NCc3ccccn3)C2)c1	0.4192
Cc1cccc(C2(C(=O)NCCCn3cccn3)CC2)c1	-18.04
CC(=O)NCC(=O)N1CCC(c2cncc(Oc3cccnc3)n2)CC1	94.92
Cc1nccc(-c2cccc(NCC(=O)N3CCc4sccc4C3)c2)n1	-3.121
O=C(NCCc1ccncc1)c1ccc(N2CCOCC2)cc1	-6.093
O=C(N[C@]12CC1CN(C(=O)c1ccco1)C2)c1cccc(F)c1 (stereo partly drawn)	-50.8
CCc1nnc2n1CCN(C(=O)c1cnc3ccccc3n1)C2	-19.02
CNC(=O)N1C[C@H]2N(c3ncccn3)CCC[C@@]2(C(=O)NCC2CC2)C1	110.5
CN(C)c1cc(CNC(=O)c2ccc(=O)[nH]n2)ccn1	0.8371
CN1CCC(c2cccc(-c3cccc(C(=O)O)c3)n2)CC1	172.2
COC(=O)[C@@H](NC(=O)c1coc(COc2cccc(F)c2)n1)C(C)C	-6.139
Cc1cc(CNC(=O)NCc2cccs2)no1	116.2
O=C(O)C(F)(F)F.O=C(O)C(F)(F)F.c1cnn(CCCO[C@@H]2CN(C3CCOCC3)[C@@H]3CCCO[C@@H]32)c1	99.23
COC(=O)c1ccc(Cn2cccc(C(F)(F)F)c2=O)s1	-1.829
Cc1c(C(=O)N2CCC3(CCCN(CC4CC4)C3=O)C2)ccn1C (stereo not drawn)	-5.125
CCN(CCOc1ccc(F)cc1)C(=O)c1ccncc1Cl	2.739
O=C(NCCNc1ccc(Br)cn1)c1ccc(O)cc1	-11.29
Cc1cc(C)n(CC2CN(Cc3cscn3)CCO2)n1 (stereo not drawn)	-9.283
Cn1nc(Cn2ccnc2)c2c1CN(c1ncccn1)C2.O=C(O)C(F)(F)F	-4.507

SMILES	Percent Effect [%]
CSC(C)C(=O)N(C)C1CCN(c2ccc(Cl)cc2)CC1 (stereo not drawn)	-5.322
COc1cccc(-c2n[nH]c3c2CN(C(=O)C2=C(C)OCCO2)CC3)c1	9.828
CSCCC(C)NC(=O)CCN1C(=O)CCc2cc(F)ccc21 (stereo not drawn)	2.729
CCN1CCN(Cc2nc(Cc3ccccc3)n[nH]2)CC1	2.697
CCOC(=O)N1[C@@H](c2ccco2)[C@@H](C(=O)O)C[C@]12CCCCNC2=O	122.2
CCCc1nnc(N2CCN(c3cccc(C)c3C)CC2)o1	106.7
COc1cc2nc3n(c(=O)c2cc1OC)CCN(C(=O)C1CC1)CC3	109.5
CCOCC(O)CN1CCN(C(=O)c2cccc(F)c2)CC1 (stereo not drawn)	0.952
O=C(NCc1cc(C2CC2)n(C2CCCC2)n1)C1CC1	118.5
CCc1nnc(N2CCN(CCc3ccccc3)C(=O)C2)o1	-17.07
CC(C)COC(C)C(=O)N1CCCCC1 (stereo not drawn)	22.01
O=C(C1CCOC1)N1CCC2(CC1)Cc1ccccc1CNC2=O (stereo not drawn)	-36.36
CN(C)C[C@H]1OC[C@@H]2CN(C(=O)NCc3cccc(F)c3)CC[C@@H]21.O=C(O)C(F)(F)F	-10.24
Cc1n[nH]c(C2CN(CCCOc3cccc(Cl)c3)CCO2)n1 (stereo not drawn)	17.53
COCCCN(C)Cc1nc2c(cnn2C)c(=O)[nH]1	-7.298
O=C(NC1CCCN(c2ncccn2)C1)c1cn2ccccc2n1 (stereo not drawn)	-4.664
COCc1noc(-c2ccc(N3CCCC3c3ccc(F)cc3)nc2)n1 (stereo not drawn)	17.95
c1csc(N2CCCN(c3ncnc4sccc34)CC2)n1	165.2
O=C(O)C(F)(F)F.O=C(O)C(F)(F)F.c1ccc(CNCC2Cn3nnc(-c4ccncc4)c3CO2)nc1 (stereo not drawn)	9.944
Nc1nccc(N2CCNC(C(=O)NCc3ccccn3)C2)n1 (stereo not drawn)	-0.8592
COc1c(C(=O)N2CCC(CSc3ccccc3)C2)c(C)nn1C (stereo not drawn)	13.6
CCc1n[nH]c(C2CN(C(=O)c3ccc4c(c3)CCC4)CCO2)n1 (stereo not drawn)	79.95
CCN1CC(C(=O)NCCCc2nc(C)c(C)s2)CC1=O (stereo not drawn)	-10.95
CCOCC(O)CN1CCN(C(=O)c2ccnc(N(C)C)c2)CC1 (stereo not drawn)	-11.71
O=C(c1cccc2[nH]ncc12)N1CCCC1c1noc(C2CC2)n1 (stereo not drawn)	-9.191
